According to the supplement of paper PMC6555819:

Experiments:
Test in all cases: PBM binding z-score (relative to random genomic background probes); higher = stronger binding; sequences stand for … in GC…GCGATTGACAGCGTAGAATGAAGG
[1] = test system: FXR:RXRa (NR concentration 270 nM, RXRa partner concentration 90 nM)
Summary of the method: (§1)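 Binding buffer was PBS pH 7.4 with 2% milk, 0.02% Triton X-100, 1 mM DTT, 0.2 mg/mL BSA and 0.4 mg/ml salmon testes DNA. In it, ligand-free nuclear receptor dimers were incubated 1 h on custom Agilent 4×180K protein-binding microarrays carrying double-stranded probes. Antibodies against each partner (one per run) detected binding, and z-scores were calculated against random background probes after regression normalization of scanned fluorescence.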

[2] = test system: LXRa:RXRa (NR concentration 270 nM, RXRa partner concentration 90 nM)
Summary of the method: as §1

[3] = test system: LXRa homodimer (NR concentration 270 nM)
Summary of the method: as §1

[4] = test system: LXRb:RXRa (NR concentration 270 nM, RXRa partner concentration 90 nM)
Summary of the method: as §1

[5] = test system: LXRb homodimer (NR concentration 270 nM)
Summary of the method: as §1

[6] = test system: PPARa:RXRa (NR concentration 270 nM, RXRa partner concentration 90 nM)
Summary of the method: as §1

[7] = test system: PPARg:RXRa (NR concentration 180 nM, RXRa partner concentration 90 nM)
Summary of the method: as §1

[8] = test system: PPARg:RXRa 270nM:90nM, anti-RXR (NR concentration 270 nM, RXRa partner concentration 90 nM)
Summary of the method: as §1

[9] = test system: PPARg:RXRa 30nM:10nM, anti-RXR (NR concentration 30 nM, RXRa partner concentration 10 nM)
Summary of the method: as §1

[10] = test system: PPARg:RXRa 90nM:30nM, anti-RXR (NR concentration 90 nM, RXRa partner concentration 30 nM)
Summary of the method: as §1

[11] = test system: PPARg:RXRa DBDmut IVT, anti-RXR (DBD mutation: RXRa K156A/R161A, NR concentration 270 nM, RXRa partner concentration 90 nM)
Summary of the method: as §1

[12] = test system: PPARg:RXRa IVT, anti-PPARg (NR concentration 270 nM, RXRa partner concentration 90 nM)
Summary of the method: as §1

[13] = test system: PPARg DBDmut:RXRa IVT, anti-PPARg (DBD mutation: PPARg1 K132A/R137A, NR concentration 270 nM, RXRa partner concentration 90 nM)
Summary of the method: as §1

[14] = test system: PPARg DBDmut IVT, anti-PPARg (DBD mutation: PPARg1 K132A/R137A, NR concentration 270 nM)
Summary of the method: as §1

[15] = test system: PPARg homodimer (NR concentration 180 nM)
Summary of the method: as §1

[16] = test system: PXR:RXRa (NR concentration 270 nM, RXRa partner concentration 90 nM)
Summary of the method: as §1

[17] = test system: PXR homodimer (NR concentration 270 nM)
Summary of the method: as §1

[18] = test system: RARa:RXR (NR concentration 270 nM, RXRa partner concentration 90 nM)
Summary of the method: as §1

[19] = test system: RARa homodimer (NR concentration 270 nM)
Summary of the method: as §1

[20] = test system: RARb:RXRa (NR concentration 270 nM, RXRa partner concentration 90 nM)
Summary of the method: as §1

| Sequence | PBM binding z-score [1] | PBM binding z-score [2] | PBM binding z-score [3] | PBM binding z-score [4] | PBM binding z-score [5] | PBM binding z-score [6] | PBM binding z-score [7] | PBM binding z-score [8] | PBM binding z-score [9] | PBM binding z-score [10] | PBM binding z-score [11] | PBM binding z-score [12] | PBM binding z-score [13] | PBM binding z-score [14] | PBM binding z-score [15] | PBM binding z-score [16] | PBM binding z-score [17] | PBM binding z-score [18] | PBM binding z-score [19] | PBM binding z-score [20] |
| --- | --- | --- | --- | --- | --- | --- | --- | --- | --- | --- | --- | --- | --- | --- | --- | --- | --- | --- | --- | --- |
| TCTTGTAGATCAATAGAGGTTAAGAATGTGCGCT | 0.658 | 2.14 | 0.456 | 1.44 | 0.239 | 1.91 | 0.259 | 1.56 | 2.73 | 1.97 | 2 | 1.37 | 0.489 | 0.485 | 0.502 | 1.65 | 0.282 | 1.86 | 0.562 | 0.764 |
| CGTCCAAGGTCAGCAGGTCAGTGGAAGCGACGTG | 5.74 | 3.85 | 0.538 | 2.96 | -0.217 | 4.94 | 4.05 | 4.15 | 0.99 | 2.87 | 2.83 | 3.58 | -0.161 | -0.183 | 2.96 | 3.57 | 0.377 | 4.3 | 0.462 | 5.23 |
| CGTCCAAGGTCAATGCCAGGTCAGTGAAAGCATT | 7.1 | 5.52 | 3.08 | 4.42 | 1.04 | 5.11 | 4.05 | 4.59 | 1.16 | 3.45 | 2.99 | 3.63 | 0.209 | -0.326 | 7.26 | 5.48 | 2.85 | 6.58 | 1.59 | 5.39 |
| GGAAAGAGGGCAAAGTTGATAGCATCTGTCGACG | 2.04 | 1.94 | 0.254 | 1.64 | 0.832 | 4.24 | 6.06 | 6.9 | 5.92 | 7.29 | 3.73 | 3.74 | 1.03 | -0.31 | 1.67 | 1.77 | 0.468 | 2.25 | 0.527 | 2.77 |
| CCTTACGGGTCACGGACAGGTTATAGCATTTGGA | 6.85 | 5.09 | 0.422 | 4.42 | 0.0189 | 6.01 | 6.38 | 6.56 | 3.37 | 5.44 | 3.87 | 4.87 | 1.03 | 2.15 | 5.94 | 4.82 | 0.261 | 6.3 | 2.04 | 4.37 |
| GCTTGTAGATCAAGGTTAAGGAAGACTAAGCTAA | 0.0551 | 0.428 | -0.182 | 0.363 | -0.628 | 1.68 | 1.05 | 2.33 | 0.604 | 1.48 | 1.33 | 1.17 | -0.221 | 0.338 | 0.301 | 0.301 | -0.237 | 0.84 | -0.272 | 0.798 |
| ATCTCTAGGTACAGATAGTTCAGTGAATGCAAAT | 0.079 | 0.141 | 0.396 | 0.242 | 0.548 | 0.12 | 0.349 | 0.108 | 0.29 | 0.33 | -0.154 | 0.347 | 1.38 | 1.2 | 0.865 | 0.698 | 1.5 | 0.218 | 0.726 | 0.832 |
| CCTACTGGGACACGAAAGGTCATTGATTCAGTGA | 3.84 | 4.83 | 5.13 | 4.17 | 0.785 | 4.65 | 4.68 | 4.72 | 2.24 | 4.34 | 5.93 | 5.78 | 0.301 | -0.131 | 2.99 | 4.91 | 2.47 | 4.98 | 1.59 | 4.06 |
| TCATATCGGTAAATGCTAGGTGAAAGTCCGATCT | 0.228 | 0.361 | 0.17 | 0.39 | 0.0158 | 0.778 | 0.243 | 2.06 | 3.69 | 2.84 | 1.8 | 1.17 | 0.763 | 0.728 | 0.249 | 0.387 | -0.111 | 0.463 | -0.336 | 0.381 |
| CTACCAAGGTGAACAAGGCCGTTGATTACTATTC | 0.303 | 0.209 | -0.224 | 0.646 | -0.622 | 1.25 | 0.647 | 0.527 | -0.248 | 0.152 | 2.3 | 2.16 | 0.257 | -0.28 | 0.346 | 0.327 | 0.451 | 0.868 | -0.304 | 1.59 |
| CCTCGGAGGACAGAAGGTCCGAGCTGTCCGCTTT | -0.475 | -0.736 | -0.887 | -1.15 | -0.992 | -1.11 | -0.956 | -1.22 | -1.48 | -1.44 | -0.468 | -1.02 | -0.692 | -1.96 | -0.27 | -0.746 | -0.803 | -0.601 | -1.06 | 0.0749 |
| GCGACTGGGGCAAAGCAGGTTCCCATAAGGTTGG | -0.34 | -0.649 | -0.593 | -0.596 | -1.21 | 0.522 | 0.609 | 0.847 | -0.583 | 0.203 | 3.87 | 2.9 | -1.3 | -1.28 | -0.328 | -0.524 | -0.517 | -0.168 | -1.06 | 0.44 |
| TCTTGTAGATCAAAGGTTAATAAAGCCGAAGCCT | 1.43 | 1.96 | 0.26 | 2.03 | 0.175 | 4.63 | 7.9 | 7.38 | 7.95 | 8.32 | 2.46 | 3.56 | 0.977 | 1.2 | 1.25 | 1.62 | 0.19 | 2.43 | 1.02 | 1.64 |
| CAAACAGGGTCAGCTAGGCCAGAGTAGGGACGGC | 4.65 | 2.73 | -0.316 | 2.21 | 0.0212 | 4.47 | 3.5 | 3.57 | 0.838 | 2.35 | 2.12 | 2.9 | 0.368 | 0.041 | 1.74 | 2.42 | 0.185 | 3.18 | 0.11 | 3.96 |
